Mito fusion yeast: qHTS Assay for Small Molecule Inhibitors of Mitochondrial Division or Activators of Mitochondrial Fusion. Potency, µM (series often up to 46.1 µM), for the others: top-dose growth rescue (activation), most hits filed as activators. AID 485298, 2010. hit rate 0.23% among 320,000. S. cerevisiae fusion-defective mutant growth rescue, CellTiterGlo 48 h; also: % of control where 0% means no effect; nearly all actives have a fitted effect of over 45% in size
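S. cerevisiae fusion-defective temperature-sensitive mutants (e.g. fzo1-1, mgm1-5) grown 48 h at 37C in YPEG (ethanol/glycerol non-fermentable) medium with 23 nl compound per well; growth rescue read as CellTiterGlo luminescence.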
TrxR1 inh: qHTS Assay for Inhibitors of Mammalian Selenoprotein Thioredoxin Reductase 1 (TrxR1): qHTS; recombinant rTrxR1, NADPH fluorescence consumption, selenite substrate; Potency, µM (doses to about 114 µM), for the others: at the top dose activity change, negative = inhibition, actives largely listed as inhibitors; hit rate 1% among 390,000; also: % is scaled to controls: 0 for no effect and ±100 for the full control effect; nearly all actives have a fitted effect of over 65% in size
Target sequence (O89049 whole entry, looked up): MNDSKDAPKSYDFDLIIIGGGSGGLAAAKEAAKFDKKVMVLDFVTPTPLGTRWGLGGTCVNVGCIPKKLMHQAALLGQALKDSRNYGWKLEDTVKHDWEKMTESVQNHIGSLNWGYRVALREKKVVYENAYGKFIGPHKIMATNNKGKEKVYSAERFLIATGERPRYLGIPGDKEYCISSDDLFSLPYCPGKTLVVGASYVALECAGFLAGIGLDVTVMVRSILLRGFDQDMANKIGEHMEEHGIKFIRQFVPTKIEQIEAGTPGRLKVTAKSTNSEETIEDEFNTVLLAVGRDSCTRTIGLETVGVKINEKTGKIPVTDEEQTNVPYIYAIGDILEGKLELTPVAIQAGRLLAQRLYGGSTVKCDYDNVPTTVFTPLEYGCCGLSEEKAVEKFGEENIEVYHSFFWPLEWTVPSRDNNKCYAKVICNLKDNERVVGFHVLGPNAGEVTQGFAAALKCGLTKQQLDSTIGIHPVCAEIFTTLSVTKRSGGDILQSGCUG
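Rat TrxR1 (90 nM in the dispensed reagent) was pre-reduced with 400 uM NADPH for 5 min at room temperature, then incubated with compound for 15 min. After 400 uM selenite was added, NADPH fluorescence (Ex 340/Em 450 nm) was followed for 8 min.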
A549 viability: Nrf2 qHTS screen for inhibitors: counterscreen for cytotoxicity. Potency, µM (titrated, usually from 46 µM), for inactives: at the highest dose activity change, negative = cytotoxicity, usual class: inhibitors. AID 504648, 2011. A549 ARE-Fluc cells, CellTiter-Fluor viability, 18-24 h. hit rate 0.16% among 390,000; also: % is scaled to controls: 0 for no effect and ±100 for the full control effect
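Cytotoxicity counterscreen: CellTiter-Fluor fluorescence was measured in A549 ARE_Fluc cells after 18-24 h of compound exposure in a concentration series. The subsequent BugLite luminescent read reports ARE-luciferase activity.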
Nrf2 block: Nrf2 qHTS screen for inhibitors. Potency, µM (titrated, usually from 46 µM), for inactives: at the highest dose activity change, negative = inhibition, usual class: inhibitors. A549 ARE-Fluc reporter, luciferase luminescence, 18-24 h. hit rate 2.1% among 360,000. AID 504444, 2011; also: % is scaled to controls: 0 for no effect and ±100 for the full control effect; nearly all actives have a fitted effect of over 60% in size
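Cells were seeded and rested 2 h, then exposed to compounds for 18-24 h. CellTiter-Fluor was read first as a viability measure. BugLite was added 15 min before the final luminescent read of ARE-luciferase activity in A549 cells.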
mIDH1 inhibitor: qHTS for Inhibitors of mutant isocitrate dehydrogenase 1 (IDH1): qHTS; hit rate 0.093% among 390,000; AID 602179, 2012; Potency, µM (doses to about 76.6 µM), inactives show at the top dose activity change, negative = inhibition, hits mostly inhibitors; Isocitrate dehydrogenase [NADP] cytoplasmic (Homo sapiens), O75874; IDH1-R132H enzyme, NADPH consumption, diaphorase/resazurin fluorescence; also: % is scaled to controls: 0 for no effect and ±100 for the full control effect; nearly all actives have a fitted effect of over 65% in size
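IDH1-R132H (0.5 ug/mL dispensed) in pH 7.5 Tris buffer was preincubated 30 min with compound, then given a substrate mix of 0.016 mM NADPH and 2 mM alpha-KG for 80 min at room temperature; remaining NADPH was read by diaphorase/resazurin fluorescence.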
TrxR1 substrate: qHTS Assay for Substrates of Mammalian Selenoprotein Thioredoxin Reductase 1 (TrxR1): qHTS | Thioredoxin reductase 1, cytoplasmic (Rattus norvegicus), O89049 | purified TrxR1 substrate turnover, NADPH consumption readout | Potency, µM (doses to about 114 µM), for inactives: top-dose activity change, negative = substrate turnover | hit rate 0.01% among 390,000 | AID 588456, 2011; also: % is scaled to controls: 0 for no effect and ±100 for the full control effect; nearly all actives have a fitted effect of over 50% in size
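Rat TrxR1, dispensed at 90 nM, was prereduced with 400 uM NADPH (final) for 5 min at ~22 deg C, then incubated with compound 15 min before 400 uM selenite. A first-read NADPH fluorescence drop versus no-compound background flagged substrates.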
Numbers without * were called inactive; ? = inconclusive; / = not tested or not shown; ! = a repeat was not active; [ ] = another dose, or the depositor's remark. Most compounds without a hit are left out; they make up all but 3.1% or so of the library. Calls follow the shape of the dose curve; as a rule, active = well fitted curve in the direction sought with a large enough effect; inconclusive = small, poorly fitted or top-dose-only effect, or another doubt; inactive = no such curve, though single readings can be large; an effect the other way counts as inactive or inconclusive. Potency is read from the fitted curve at half-maximal effect.

SMILES	Mito fusion yeast	TrxR1 inh	A549 viability	Nrf2 block	mIDH1 inhibitor	TrxR1 substrate
CCN1CCN(c2cc(=O)n(C3CCCCC3)c(=O)[nH]2)CC1	1%	-1%[57.1 µM]	3%	18%	12%	10%[57.1 µM]
COc1ccccc1C(C(=O)NCc1ccccc1)N(C(=O)c1csnn1)C1CC1 (centres undefined)	5%	12%[57.1 µM]	-3%	14%	14%	11%[57.1 µM]
C=C[C@H](CC(C)C)N(Cc1ccccc1)S(=O)(=O)N(Cc1ccccc1)[C@H](C=C)CC(C)C	/	34%	/	/	/	1%
Cc1nc(NCC(=O)c2c[nH]c3ccccc23)sc1C	/	6%	/	/	/	1%
Nc1ccc(-c2cc3ccccc3[nH]2)cc1	/	109%	/	/	/	119%
COc1ccc(N2CC(NC(=O)COc3ccc(F)cc3)CC2=O)cc1OC (centres undefined)	/	10%[57.1 µM]	-6%	/	/	2%[57.1 µM]
CC(C)N1C(=O)S/C(=C\c2ccc(-c3ccc(Cl)c(C(=O)O)c3)o2)C1=O	7%	-18%	?	?	-2%	3%
O=C(/C=C/c1ccco1)NCC(=O)N/N=C/c1ccc([N+](=O)[O-])cc1	8%	45µM*	0%	8%	-4%	-10%
O=C(c1cc2nc(-c3ccccc3)cc(-c3ccccc3)n2n1)N1CCN(C(=O)c2ccco2)CC1	?	42%[57.1 µM]	-2%	23µM*	-1%	24%[57.1 µM]
O=c1c2c3nc4ccccc4nc3n(Cc3ccccc3)c2ncn1Cc1ccco1	4%	18µM*	-23%	?	4%	25%
N#Cc1nc(Nc2ccc(Br)cc2)nc(NC2CCCC2)n1	/	/	-18%	?	/	/
Cc1c(CC(=O)NCCCO)c(=O)oc2cc3c(cc12)CCC(C)(C)O3	1%	56µM*	0%	-4%	-8%	384%
CCCC(=O)NC1=C(Cl)C(=O)c2ccccc2C1=O	/	0.4µM*	?	-13%	22%	1%[11.4 µM]
COc1ccc(C(C(=O)NC2CCCCC2)N(C(=O)Cc2c[nH]c3ccccc23)c2ccccc2C)cc1OC (centres undefined)	7%	19%[57.1 µM]	?	?	-1%	-7%[57.1 µM]
O=C(c1ccc(S(=O)(=O)NCC2CCCO2)cc1)N1CCc2ccccc21 (centres undefined)	-2%	-8%	-22%	26µM*	5%	-5%
CCO[C@@H]1OC(C(=O)NCc2ccccc2)=C[C@H](C)[C@H]1CCCO	0%	-8%	0%	-5%	12%	-2%
Cc1c(NC2=C(Cl)C(=O)N(c3ccccc3Cl)C2=O)c(=O)n(-c2ccccc2)n1C	-14%	20µM*	-3%	6%	-1%	9%
c1ccc(-c2onc(-c3ccco3)c2-c2ccc3[nH]ccc3c2)cc1	2%	28µM*!	1%	?	17%	12%[57.1 µM]
Cc1cccc(OCC(=O)Nc2ccc(OCc3cc(=O)n4cc(C)ccc4n3)cc2)c1	/	28%[57.1 µM]	2%	/	34%	1%[57.1 µM]
C/C=C\C=C\C(=O)N1CC2(CC(c3cccc(NC(=O)COc4ccc(Cl)cc4)c3)=NO2)C[C@H]1C(N)=O (some centres undefined)	0%	25µM*	-4%	2%	2%	12%[57.1 µM]
Cc1cc2ccccc2n1CCNC(=O)c1ccc(Br)cc1	/	4%	1%	-20%	6%	-8%
O=C1NC(=S)S/C1=C\c1cc2ccccc2nc1N1CCCCC1	6%	?	-28%	21µM*	2%	-11%
COC(C/C=C/C(=O)[C@H](C)OCc1ccccc1)OC	/	45µM*	-1%	3%	-2%[38.3 µM]	-8%
Cc1cc(C)c(NC(=O)CSc2nc(=O)[nH]c3c2CCCC3)c(C)c1	/	14%[57.1 µM]	2%	/	20%	-1%[57.1 µM]

High-throughput results deposited in PubChem by National Center for Advancing Translational Sciences (NCATS).
